The results in this text go back to article PMC4336329 (PLoS ONE, 2015).

Hit rate of the full screen: of about 310,000 compounds, about 14,000 (4.5%) showed an effect of 50% or more. Effects have a minus sign here. The sample as a whole holds a higher share of strong results than the screen did.
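Also: peak tail current of the secondary pulse compared with the same well before compound.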

This experiment deals with human ether-à-go-go-related gene (hERG) potassium channel (human, UniProt Q12809). Briefly: primary screen, population patch clamp on CHO cells stably expressing hERG; higher = less effect of the substance.
Chain of human ether-à-go-go-related gene (hERG) potassium channel (Q12809 whole entry, looked up): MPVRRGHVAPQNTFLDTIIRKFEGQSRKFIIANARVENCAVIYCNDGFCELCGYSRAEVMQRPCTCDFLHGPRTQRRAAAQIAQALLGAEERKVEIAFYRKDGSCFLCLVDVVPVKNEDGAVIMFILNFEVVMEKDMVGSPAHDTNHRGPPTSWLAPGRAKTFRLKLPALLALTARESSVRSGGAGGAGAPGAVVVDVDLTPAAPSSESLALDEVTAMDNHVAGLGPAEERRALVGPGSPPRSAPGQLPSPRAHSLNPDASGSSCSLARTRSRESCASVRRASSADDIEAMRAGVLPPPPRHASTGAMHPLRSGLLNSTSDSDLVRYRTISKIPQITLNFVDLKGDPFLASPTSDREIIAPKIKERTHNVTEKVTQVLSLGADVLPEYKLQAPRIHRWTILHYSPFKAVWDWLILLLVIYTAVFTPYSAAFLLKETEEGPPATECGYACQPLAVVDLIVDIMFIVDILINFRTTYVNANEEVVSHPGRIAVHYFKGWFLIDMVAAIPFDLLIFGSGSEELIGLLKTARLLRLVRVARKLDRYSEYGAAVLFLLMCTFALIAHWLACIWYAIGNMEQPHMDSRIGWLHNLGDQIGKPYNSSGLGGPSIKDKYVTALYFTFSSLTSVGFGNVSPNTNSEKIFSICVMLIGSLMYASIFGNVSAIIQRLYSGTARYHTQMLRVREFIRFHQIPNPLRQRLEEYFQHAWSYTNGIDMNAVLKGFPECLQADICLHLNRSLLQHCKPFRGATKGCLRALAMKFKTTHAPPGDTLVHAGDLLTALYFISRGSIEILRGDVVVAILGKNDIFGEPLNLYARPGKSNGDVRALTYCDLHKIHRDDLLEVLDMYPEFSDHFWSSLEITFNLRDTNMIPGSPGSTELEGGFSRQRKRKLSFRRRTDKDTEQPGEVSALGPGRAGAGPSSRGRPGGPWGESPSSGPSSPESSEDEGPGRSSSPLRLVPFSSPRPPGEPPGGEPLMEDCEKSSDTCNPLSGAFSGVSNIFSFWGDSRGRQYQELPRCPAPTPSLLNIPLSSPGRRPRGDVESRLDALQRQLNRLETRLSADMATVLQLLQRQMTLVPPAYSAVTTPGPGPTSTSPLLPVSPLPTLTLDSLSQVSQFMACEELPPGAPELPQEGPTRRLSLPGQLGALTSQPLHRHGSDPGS
With `COc1cc(OC)cc(C(=O)N2CCN(c3ccccc3F)CC2)c1`, the “hERG current change (%, negative = inhibition) at 10uM” value was -11.6%.
In the case of `COc1ccccc1NC(=O)/C(=C/c1ccncc1)NC(=O)c1ccccc1` it was -10.6%.
In the case of `O=C(/C=C/c1ccccc1)C1C(=O)c2ccccc2C1=O` it was -0.201%; in that of `O=c1[nH]c(=O)n(CCC2=CCCCC2)c(O)c1C=NCCCn1ccnc1`, -17.6%.
In the case of `CC(C)C(NC(=O)c1ccco1)C(=O)NCC(c1ccco1)N(C)C` (stereo not shown) it was 12.5%; in that of `O=C(c1ccncc1)N1CCN(CCc2ccccc2)CC1`, -50.8%.
`CCOC(=O)c1ccc(-n2c(CN3CCOCC3)nc3ccc([N+](=O)[O-])cc3c2=O)cc1`: the “hERG current change (%, negative = inhibition) at 10uM” value is 1.65%.
To `Cc1cccc(Nc2ccc(NCc3ccccc3)nn2)c1` belongs -51.8%.
To `CCOC(=O)c1cnc2c(Cl)cccc2c1NCCN(C)C.Cl` belongs -25.6%; to `COc1cc(-c2noc(C)c2-c2ccc3[nH]ccc3c2)cc(OC)c1OC`, 8.02%; to `COc1cc(OC)cc(C(=O)N2CCC(n3c(C)nc4cc(F)ccc43)CC2)c1`, -59%.
Take `CCCCNC(=O)c1cc2c(=O)n3cccc(C)c3nc2n(Cc2ccccc2)c1=N`: the “hERG current change (%, negative = inhibition) at 10uM” value was -77.6%.
To `O=S(=O)(NCc1ccco1)c1cccc(S(=O)(=O)N2CCCCC2)c1` belongs -32.2%.
For `COC(=O)c1c(NC(=O)Cc2ccccc2)sc2c1CCN(C(C)C)C2.Cl`, the “hERG current change (%, negative = inhibition) at 10uM” value was -61.4%.
To `CCOC(=O)N1CCN(c2nc(=S)n(-c3ccccc3)c(C)c2C(C)=O)CC1` belongs -2.56%; to `COc1ccc(CN2CCC(=O)N([C@H](CO)CC(C)C)CC2)cc1`, -2.62%.
In the case of `O=C(O)c1cc2c(ccc3ccccc32)o1` it was 4.33%.
In the case of `O=C(NCC1CCCO1)c1cccs1` (stereo not shown), the “hERG current change (%, negative = inhibition) at 10uM” value is given as 4.89%.
To `CC(C)[C@H](NC(=O)c1ccccc1)C(=O)Nc1cccc(S(=O)(=O)N2CCOCC2)c1` belongs -2.22%.
As to `COc1ccccc1C(=O)Nc1ccccc1N1CCOCC1`, the “hERG current change (%, negative = inhibition) at 10uM” value is listed as -6.98%.
In the case of `CCOc1ccc(C(=O)Nc2nc(C)cc(C)n2)cc1[N+](=O)[O-]` it was -49.6%; in that of `COC(=O)C1CN(C(=O)COc2cc(C)c(Cl)c(C)c2)c2ccccc2O1` (stereo not shown), 18.9%.
In the case of `CCOC(=O)C1CCN(C(=O)c2cc(S(=O)(=O)N3CCCCCC3)ccc2OC)CC1` it was -50.8%; in that of `CN(CC(=O)Nc1ccc(C#N)cc1)Cc1ccc(Cl)cc1Cl`, -66.8%; in that of `COC(=O)C[C@H]1c2cc(F)cc(F)c2S(=O)(=O)N1C1CCN(Cc2ccccc2)CC1`, -32%.
To `CN1C[C@@H]2C(c3ccccc3)C3(c4cccnc4)CC2(C3)[C@H]1c1ccccc1` (stereo partly shown) belongs -46.5%; to `COc1ccc(C(=O)Nc2cc(C)c3c(=O)oc4ccccc4c3n2)cc1`, 7.49%; to `COc1ccc(NC(=O)C/C(C)=N/NC(=O)CCc2ccccc2)c(OC)c1`, 4.6%.
For `CCc1c(C)[nH]c2nc3ccccc3n2c1=O`, the “hERG current change (%, negative = inhibition) at 10uM” value is reported as 4.86%.
To `COc1ccc(C(OCC(O)CN2CCC(O)CC2)c2ccc(OC)cc2)cc1` (stereo not shown) belongs -48%.
As for `COc1ccc(CCN2CCCC(CN(C)Cc3cc(OC)c(OC)c(OC)c3)C2)cc1` (stereo not shown), the “hERG current change (%, negative = inhibition) at 10uM” value was -51.6%.
In the case of `Cc1ccc(O)c(C(=O)c2cnc3onc(-c4ccc(F)cc4)c3c2)c1` it was 4.58%; in that of `Cc1cc(C(=O)N2CCN(c3ccc(C(F)(F)F)cn3)CC2)c(C)o1`, -21.4%.
Consider `O=C(NC(=S)N1CCN(c2nc(-c3ccccc3)cs2)CC1)c1cncc(Br)c1`, for which the “hERG current change (%, negative = inhibition) at 10uM” value was 17%.
To `CSc1ncc(CN2CCC(C(=O)Nc3cccc(-c4cscn4)c3)CC2)cn1` belongs -35.7%.
In the case of `Cn1c(=O)n(C)c2cc([N+](=O)[O-])c(N3CCN(C(=O)c4cccc(F)c4)CC3)cc21` it was -32.7%; in that of `COC(=O)c1ccc(N2CCN(C)CC2)c(NC(=O)c2ccc(Br)o2)c1`, -55.8%.
In the case of `Cc1ccc(NC(=O)C(=O)NCc2ccc(/C=N/NC(=O)c3c(C)nc4ccccn34)o2)cc1` it was 1.37%; in that of `CC(C)(C)C(=O)Nc1ccc(S(=O)(=O)c2ccc(NC(=O)C(C)(C)C)cc2)cc1`, 18.6%; in that of `O=C(Nc1ccc(Cc2ccncc2)cc1)c1ccc(N2CCOCC2)c([N+](=O)[O-])c1`, -59.1%.
In the case of `Cc1cccc(OCCn2c(NC(=O)c3ccco3)nc3ccccc32)c1`, the “hERG current change (%, negative = inhibition) at 10uM” value amounted to 12.5%.
In the case of `CCc1cccc2c(C(=S)N3CCCC3)c[nH]c12` it was 8.97%.
In the case of `O=C(O)CSc1cc(C(F)(F)F)nc(-c2ccccn2)n1`, the “hERG current change (%, negative = inhibition) at 10uM” value is listed as 5.55%.
In the case of `CCOC(=O)CNC(=O)c1ccc(C)cc1`, the “hERG current change (%, negative = inhibition) at 10uM” value amounted to 4.88%.
For the compound `COc1cccc(N2CCN(C(=O)c3oc4ccccc4c3NC(=O)Cc3ccc(OC)c(OC)c3)CC2)c1`, the “hERG current change (%, negative = inhibition) at 10uM” value is -14.1%.
In the case of `CN1C(=O)OC(C)(CCc2ccccc2)C1(C)O` (stereo not shown) it was 11.5%.
Turning to `N#Cc1ccccc1S(=O)(=O)N1CCN(C(=O)c2ccc(-n3cncn3)c([N+](=O)[O-])c2)CC1`, the “hERG current change (%, negative = inhibition) at 10uM” value was -23.3%.
To `CN(C)c1cc2c(cc1NS(=O)(=O)c1ccccc1)n(C)c(=O)n2C` belongs 10.5%; to `COc1cc(C2(c3ccc(O)c(OC)c3)C(=O)N(C)c3ccc(Br)cc32)ccc1O`, -52.6%.
To `O=C(CN1CCN(S(=O)(=O)c2ccc(F)cc2)CC1)Nc1ccc2c(c1)OCO2` belongs -40.6%.
Turning to `N#CCc1c(C#N)c(N)nc(N2CCN(c3ccc(F)cc3)CC2)c1C#N`, the “hERG current change (%, negative = inhibition) at 10uM” value is -63.9%.
To `CC(C)N1CC(O)=C(c2ccccc2)C1=N` belongs -0.355%; to `O=C(Nc1ccccc1N1CCCC1)c1ccc([N+](=O)[O-])o1`, 5.51%.
As to `CC(C)(C)c1ccccc1NC(=O)CN1C(=O)NC2(CCCC2)C1=O`, the “hERG current change (%, negative = inhibition) at 10uM” value is recorded as 1.01%.
In the case of `CCn1c(SCC(=O)NC2CCCC2)nnc1-c1ccncc1` it was 16.4%; in that of `Br.CCc1ccc(OCC(=O)NN2Cc3ccccc3C2=N)cc1`, -38.8%.
In the case of `O=C(CCNC(=O)c1ccc(Br)cc1)Nc1cccc(S(=O)(=O)N2CCCCC2)c1` it was -36.1%.
Consider `O=C(COC(=O)c1ccccc1NC(=O)c1ccco1)NC1CCS(=O)(=O)C1` (stereo not shown), for which the “hERG current change (%, negative = inhibition) at 10uM” value was found to be -2.03%.
To `O=C(CCC(=O)N1CCN(c2ccc(O)cc2)CC1)c1cccs1` belongs -3.11%; to `Cc1cc(=O)oc2cc(NC(=O)c3ccccc3Cl)ccc12`, 28%; to `Cc1ccc(-c2nnc(OCc3nc4ccccc4n3C)c3ccccc23)cc1`, -12%.
In the case of `COc1ccc(C(=O)NC2CC3CCCC(C2)N3Cc2ccccc2)c(OC)c1` (stereo not shown) it was -26.5%; in that of `CC(=O)N1CCN(c2nc(C)nc3sc4c(c23)CCC(C)C4)CC1` (stereo not shown), -19.3%; in that of `Cc1ccc(C2CN(C)CC2C(=O)c2ccc(F)cc2)cc1` (stereo not shown), -53.2%.
To `CCOC(=O)c1c(C)[nH]c(C)c1C(=O)COC(=O)C1CCCN1S(=O)(=O)c1ccccc1F` (stereo not shown) belongs -2.63%.
For the compound `O=C(Nc1ccc(OCc2ccccc2Cl)cc1)c1cccnc1`, the “hERG current change (%, negative = inhibition) at 10uM” value is on record as 1.02%.
To `COc1ccc(C(=O)c2sc3nc(-c4ccccc4)ccc3c2N)cc1OC` belongs 18.1%; to `CCN1CCc2c(OCC(=O)Nc3ccc4c(c3)OCCO4)cccc2C1=O`, 5.28%.
In the case of `O=C(NCc1ccco1)C1CCN(S(=O)(=O)c2ccc(-n3cnnn3)cc2)CC1` it was -70.5%.
To `O=C(Nc1ccc(N2CCOCC2)c(Cl)c1)c1cc(F)c(F)cc1Cl` belongs -20.9%.
In the case of `COc1ccc(CCn2c(=N)c(C(=O)NC3CCCC3)cc3c(=O)n4ccccc4nc32)cc1`, the “hERG current change (%, negative = inhibition) at 10uM” value was -81.9%.
As to `COc1cc(OC)nc(Oc2ccccc2C(=O)Oc2cccc(C)c2)n1`, the “hERG current change (%, negative = inhibition) at 10uM” value is listed as 7.95%.
To `CCC(=O)N1CCN(c2ccc(NC(=O)c3cccs3)cc2)CC1` belongs -0.84%.
To `Cc1cnc(C(=O)OCC(=O)NCCc2ccccc2)cn1` belongs -3.4%; to `CN1CCN(S(=O)(=O)c2ccc3c(c2)OCCO3)CC1`, 12.1%.
To `Cc1ccc(S(=O)(=O)N2c3ccccc3OCC2c2ccccc2)cc1` (stereo not shown) belongs 23%; to `CC(=O)Nc1cccc(NC(=O)CSc2nc(=O)n(CCCN3CCOCC3)c3c2CCC3)c1`, 0.499%.
On to `Cc1cc(Br)ccc1NC(=O)C1CCN(S(=O)(=O)c2cnc[nH]2)CC1`, for which the “hERG current change (%, negative = inhibition) at 10uM” value came out at 8.88%.
In the case of `COc1ccc(CN(CCN(C)C)Cc2ccccc2)c(OC)c1.O=C(O)C(=O)O` it was -46.1%; in that of `O=C(c1ccc(F)cc1)N1CCN(c2cc(=O)[nH]nc2-c2ccccc2)CC1`, -4.51%.
In the case of `CCc1sc(C(=O)N2CCN(CC(=O)Nc3cccc(F)c3)CC2)cc1C` it was -65%; in that of `Cc1ccc(S(=O)(=O)N2CCN(C(=O)c3ccc(N4CCCC4)c([N+](=O)[O-])c3)CC2)cc1`, -18.1%.
Take `CC1CCN(CC(O)COc2ccc(F)cc2)CC1` (stereo not shown): the “hERG current change (%, negative = inhibition) at 10uM” value is listed as -37.7%.
In the case of `Cc1ccc(Cl)cc1N1CCN(Cc2cc3c(cc2O)CCC3)CC1` it was 4.92%; in that of `CC(=O)N(C(C)=O)c1nc2nc(C)cc(C)n2n1`, -42.3%.
In the case of `CCC(C(=O)NC1CCCCC1)N(C(=O)c1snc(C(N)=O)c1N)c1ccc(OC)cc1OC` (stereo not shown) it was -69.3%.
In the case of `Cc1cccc(C(=O)NC(=S)N2CCN(C(=S)NC(=O)c3cccc(C)c3)CC2)c1` it was -0.873%.
`C=CCn1c(SCC(=O)Nc2cc(C)on2)nc2sc(C)c(C)c2c1=O`: the “hERG current change (%, negative = inhibition) at 10uM” value turned out to be -0.759%.
